# Screening data as filed in PubChem.
# RORgamma inh: blocks mouse ROR gamma transcriptional activity; P51450; Drosophila S2 Gal4-RORgamma UAS-luciferase reporter, 20 h; Potency, µM (series often up to 53.6 µM), for the others: at the top dose activity change, negative = inhibition, hits mostly inhibitors; 310,000 compounds, 5.4% hits; AID 2551; also: potency is read from the fitted curve at half-maximal effect; % is scaled to controls: 0 for no effect and ±100 for the full control effect; nearly all actives have a fitted effect of over 60% in size
# Target sequence (P51450 whole entry, looked up, the tested form may be a part): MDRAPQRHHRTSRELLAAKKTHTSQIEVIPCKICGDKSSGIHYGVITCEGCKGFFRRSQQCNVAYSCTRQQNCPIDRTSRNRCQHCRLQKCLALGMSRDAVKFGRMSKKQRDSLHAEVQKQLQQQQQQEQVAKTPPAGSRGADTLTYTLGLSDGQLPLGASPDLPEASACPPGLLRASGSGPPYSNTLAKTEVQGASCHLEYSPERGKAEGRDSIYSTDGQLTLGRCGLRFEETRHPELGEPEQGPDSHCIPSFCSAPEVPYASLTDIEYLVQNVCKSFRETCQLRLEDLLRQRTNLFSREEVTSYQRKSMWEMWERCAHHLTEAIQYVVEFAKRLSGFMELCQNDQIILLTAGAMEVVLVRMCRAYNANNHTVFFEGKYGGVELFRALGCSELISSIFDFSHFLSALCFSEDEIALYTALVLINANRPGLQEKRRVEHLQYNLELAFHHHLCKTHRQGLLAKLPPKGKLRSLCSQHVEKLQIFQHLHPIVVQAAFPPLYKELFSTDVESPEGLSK
#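 Schneider cells (Drosophila), stable Gal4 DBD–ROR gamma + UAS-luc; 1 hr cmpd preincubation; Cu2+ induction 700 uM final; 20 hr ambient; luminescence.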
# SW480 rerep: induces DNA re-replication in SW480 colon adenocarcinoma cells | SW480 DNA re-replication, Hoechst DNA content imaging, 48 h | Potency, µM (titrated, usually from 46.1 µM), for the others: top-dose re-replication activation, hits mostly activators | 340,000 compounds, 1.8% hits; also: potency is read from the fitted curve at half-maximal effect; % of control where 0% means no effect; nearly all actives have a fitted effect of over 55% in size
#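 250 cells/well; 23 nL cpd via pin tool; 48 hr, 37 C, 5% CO2; Hoechst 40 min; imager read of total nuclear intensity, ex 405/em 500-530 nm.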
# MCF10A rereplic: DNA re-replication induction in MCF 10a cells; MCF 10A DNA re-replication, Hoechst nuclear intensity, 48 h; Potency, µM (top dose mostly 46.1 µM), for inactives: at the top dose activity, positive = re-replication, actives largely listed as activators; 350,000 compounds, 2.9% hits; AID 624296; also: potency is read from the fitted curve at half-maximal effect; % of control where 0% means no effect; nearly all actives have a fitted effect of over 50% in size
# IL1B secr inh: blocks inflammasome-driven IL-1 beta release | THP-1 LPS/ATP IL-1B secretion, AlphaLISA, 16 h; active compounds read low | activity change, % at 57.5 µM | 360,000 compounds, 4.7% hits | AID 743279; in the data active = activity change below about -50%; inconclusive = mostly about -30% to -49%; also: % is scaled to controls: 0 for no effect and ±100 for the full control effect
#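 Secreted IL-1B measured by AlphaLISA bead assay after 16 h compound exposure of THP-1 cells; compounds (final up to 57.5 uM) added 1 h before LPS (250 ng/mL) and ATP (1.25 mM) stimulation; lower signal means less secretion.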
# VP16 counter: Gal4-VP16 reporter inhibition counter-screen; Drosophila S2 Gal4-VP16 UAS-luciferase, luminescence, 20 h; Potency, µM (titrated, usually from 53.6 µM), for inactives: at the top dose activity, negative = inhibition, usual class: inhibitors; 310,000 compounds, 3.5% hits; AID 2546;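 also: Gal4-VP16 expression switched on by copper sulfate through the metallothionein promoter; potency is read from the fitted curve at half-maximal effect; % is scaled to controls: 0 for no effect and ±100 for the full control effect; nearly all actives have a fitted effect of over 50% in size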
# Numbers without * were called inactive; ? = inconclusive; . = no result given; [ ] = remark or other dose. Sampled rows, rich in hits. Any-hit rate of the full collection: about 11%. Unless noted, calls follow the shape of the dose curve; as a rule, active = well fitted curve in the direction sought with a large enough effect; inconclusive = small, poorly fitted or top-dose-only effect, or another doubt; inactive = no such curve, though single readings can be large; an effect the other way counts as inactive or inconclusive.
SMILES,RORgamma inh,SW480 rerep,MCF10A rereplic,IL1B secr inh,VP16 counter
Cc1cc(NC(=O)C2CCN(S(=O)(=O)c3c(C)noc3C)CC2)ccc1Br,3%,?,21µM*,11,?
C[Si](C)(C/C=C/CC[C@H](O)C1=CCCCC1=O)c1ccccc1,3%,.,.,.,-4%
O=c1[nH]c2ccccc2nc1/C=C(\O)c1cccs1,31%,7%,15%,120,-5%
CCCCCCC#CC1C=CC(OC(=O)OCC)C(COC(=O)OCC)O1 (stereo unspecified),?,.,.,.,8%[10 µM]
Cc1ccc(-n2c(=O)c(C#N)cc3c(=O)n4ccccc4nc32)cc1,-13%,2.1µM*,?,38,1%
CCOC(=O)c1c(NC(=O)CCC(=O)O)sc2c1CCCCC2,25%,-6%,-5%,16,-7%
Cc1cccc(Cn2c(C(C)O)nc3ccccc32)c1 (stereo unspecified),-8%,-1%,-8%,16,-9%
COC(=O)CCC(=O)Nc1sc(C)c(C)c1C(N)=O,-8%,-5%,-1%,-5,1%
CCn1c(SCc2ccc(OC)cc2)nnc1-c1ccncc1,11%,-3%,21µM*,-9,15%
Cc1ccc(-c2csc3ncnc(Cl)c23)cc1,-11%,?,14%,-30,3%
Cc1cnn(CCC(=O)NNC(=S)NCC(C)C)c1,0.56µM*,-3%,-3%,-8,3.2µM*
S=C(NCCc1ccccn1)NC1CCCCC1,13µM*,-3%,0%,-22,-90%
CCCCN(Cc1ccco1)C(=O)c1cc2c(=O)[nH]c3ccc(C)cc3c2s1,-2%,?,?,67,-8%
CCCNC(=O)NS(=O)(=O)c1ccc(Cl)cc1,-7%,0%,4%,9,-8%
COc1ccc(OC)c(-c2csc(NC(=O)CSc3ccc(Br)cc3)n2)c1,-16%,2%,21%,-59*,-12%
COCc1ccc(C(=O)N2CCCC(N3CCN(c4cccc(Cl)c4)CC3)C2)s1 (stereo unspecified),.,.,.,18,.
O=C1NC[C@@H](CCCCN2CCN(Cc3ccccc3)C(=O)C2=O)N(CCC2CCCCC2)C1=O,.,.,.,-3,.
Cc1ccc2[nH]c(=O)c(CN(Cc3nnnn3C3CCCC3)C3CCCCC3)cc2c1,1%,17%,21%,20,-12%
Cc1cc(-c2nnc(SCC(=O)c3ccc(F)cc3)o2)no1,?,2%,-1%,?,?
Cc1ccc(C(C)C)c(OCC(=O)NNC(=O)Nc2ccccc2)c1,.,-78%,7%,-76*,.
O=C1CCCC(O)=C1N=Nc1c(Cl)cc(Cl)cc1Cl,11µM*,-9%,-3%,-8,?
O=C(NC1CCCCCC1)c1cc2c(=O)n3ccccc3nc2s1,?,18µM*,21µM*,-16,-7%
COc1ccccc1C(C)NC(=O)c1ccccc1SCC(=O)N1CCCC1 (stereo unspecified),.,?,?,6,.
CCOC(=O)c1cc(-c2ccccc2)n(CCC(=O)N2CCN(c3ccccc3OC)CC2)c1C,?,7%,?,?,?
CCOc1ccc(/C=N/n2cc(-c3ccccc3)[nH]c2=S)cc1,1.3µM*,12%,0%,-15,?
SMILES,RORgamma inh,SW480 rerep,MCF10A rereplic,IL1B secr inh,VP16 counter
Cn1c(=O)c2cc(NC(=S)NC3CCCCC3)ccc2n1Cc1ccc(Cl)cc1,.,.,.,-57*,.
CCOc1cc(C(=O)NN=C2CCCC2)cc(OCC)c1OCC,-40%,?,16µM*,37,-8%
O=c1cc(-c2cccc(F)c2)oc2ccccc12,.,?,13%,-2,.
NC(Cc1c[nH]c2ccccc12)C(=O)NCC(=O)O (stereo unspecified),-18%,.,.,.,-4%
O=C(Cc1csc(Nc2nc(=S)[nH]c3ccccc23)n1)NCc1ccc(Cl)cc1,3.5µM*,?,16µM*,24,10µM*
Cc1ccccc1/C=C/c1nc2ccccc2c(=O)[nH]1,?,?,18µM*,35,?
O=C(CN1CCCN(S(=O)(=O)c2ccc(Br)s2)CC1)Nc1ccc(Cl)cc1,-24%,?,?,-76*,?
COc1ccc(S(=O)(=O)N2CCCCC2)cc1NC(=O)c1cnc(C)cn1,.,-2%,-3%,7,.
Nc1ccn([C@@H]2O[C@H](C(=O)N3CCCN(Cc4ccccc4F)CC3)[C@@H](O)[C@H]2O)c(=O)n1,.,.,.,18,.
CCC1=Nc2cc(C(=O)NCC3CCCO3)ccc2Sc2ccc(Cl)cc21 (stereo unspecified),21%,?,12µM*,114,26%
Oc1ccc(Br)cc1/C=N/Nc1nc(N2CCCCC2)nc(N2CCOCC2)n1,-13%,21µM*,12%,?,-1%
CCc1nc2ccccc2c(C(=O)OCC(=O)C(C)(C)C)c1C,0%,-1%,18%,15,-5%
CCOC(=O)N1CCN(CC(=O)Nc2ccc(Oc3ccccc3)cc2)CC1,3%,1%,1%,-64*,5%
Cc1ccc(-n2c(C)n[nH]c2=S)cc1C,11µM*,-4%,-4%,11,?
Cc1ccc(S(=O)(=O)N[C@H]2COC(=O)[C@H](C)COC(=O)[C@H](C)NC(=O)C/C=C\[C@H]2C)cc1,9%[10 µM],.,.,.,-3%[10 µM]
CCCC(c1nnnn1Cc1ccco1)N1CCN(c2ccccc2)CC1 (stereo unspecified),-39%,-3%,-6%,-9,21%
CSc1ccc(Cl)c(C(=O)OCC(=O)N2CCN(c3ccccc3)CC2)c1,.,-7%,0%,-8,.
Cc1cccc(NC(=O)CN2C(=S)NC(C)(C)CC2C)c1 (stereo unspecified),?,-1%,0%,2,?
Cc1cc(S(=O)(=O)NCC(c2ccc(F)cc2)N2CCN(C)CC2)ccc1F (stereo unspecified),.,?,?,-13,.
COc1ccccc1OCCn1cc(/C=N/NC(=O)c2ccncc2)c2ccccc21,6.3µM*,-2%,18%,-7,?
CCN(CC)CCC(c1ccc(OC)cc1)c1c(O)cc(OC)cc1OC (stereo unspecified),-3%,-37%[9.22 µM],-5%,-19,-6%
Oc1[nH]c(N=C2N=c3ccccc3=N2)c2ccccc12,0.5µM*,16µM*,?,-98*,2.5µM*
CCN(CC)S(=O)(=O)c1cccc(C(=O)NC2CCCCC2)c1,?,-2%,-3%,4,6%
CCOC(=O)c1sc2nc(-c3ccccc3)ccc2c1N,2.5µM*,?,?,-3,?
CCCCCCNc1nc(-c2ccc(OC)cc2)c(CCC(=O)O)s1,?,1%,1%,6,16µM*
